This passage reports binding signal results from paper PMC7862700, “An all-to-all approach to the identification of sequence-specific readers for epigenetic DNA modifications on cytosine”.

Common to all, as to test: DAPPL (digital affinity profiling via proximity ligation, sequencing); 10 mM Tris-HCl pH 7.5, 50 mM NaCl, 1 mM DTT, 4% glycerol, room temperature, 30 min; GST-TFs on glutathione beads, 16-mer random dsDNA library, 0.1% formaldehyde crosslink after washing; high values mean tight binding
Holding throughout (conditions): protein: recombinant; tags: N-terminal GST; dsDNA, one strand shown

One experiment addresses T1, ELK1 (Homo sapiens, UniProt P19419 1-428).
T1 sequence: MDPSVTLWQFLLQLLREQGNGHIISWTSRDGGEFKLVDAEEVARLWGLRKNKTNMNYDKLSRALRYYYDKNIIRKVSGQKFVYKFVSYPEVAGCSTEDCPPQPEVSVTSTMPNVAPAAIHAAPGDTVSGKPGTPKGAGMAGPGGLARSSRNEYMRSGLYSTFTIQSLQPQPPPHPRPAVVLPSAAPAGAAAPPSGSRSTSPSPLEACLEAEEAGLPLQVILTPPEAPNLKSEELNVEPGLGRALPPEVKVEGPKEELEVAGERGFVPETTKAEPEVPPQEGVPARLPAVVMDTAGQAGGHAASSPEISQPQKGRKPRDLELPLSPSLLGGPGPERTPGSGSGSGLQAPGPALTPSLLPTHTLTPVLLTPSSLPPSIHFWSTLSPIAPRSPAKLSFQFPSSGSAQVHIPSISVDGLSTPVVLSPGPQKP
The method, boiled down: (§1)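 A tag-only sample was pooled with DNA-barcoded human transcription factors that had been expressed in yeast as GST fusions and captured on glutathione beads. The pools were incubated for 30 min at room temperature with 200 nmole of a random double-stranded 16-mer DNA library in Tris/NaCl/DTT/glycerol buffer, then washed, crosslinked with 0.1% formaldehyde, proximity-ligated (BsaI/T4 ligase, 1 h, 37 °C), PCR-amplified and sequenced on an Illumina NextSeq500. Binding signal is each hexamer's read frequency for a factor divided by its frequency for the tag-only sample.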

Another experiment has as its target ELF1 (Homo sapiens, UniProt P32519 1-619). An outline of the steps: as §1
Another experiment deals with SPIB (Homo sapiens, UniProt Q01892 1-262). An outline of the steps: as §1
Chain of SPIB (Q01892 whole entry): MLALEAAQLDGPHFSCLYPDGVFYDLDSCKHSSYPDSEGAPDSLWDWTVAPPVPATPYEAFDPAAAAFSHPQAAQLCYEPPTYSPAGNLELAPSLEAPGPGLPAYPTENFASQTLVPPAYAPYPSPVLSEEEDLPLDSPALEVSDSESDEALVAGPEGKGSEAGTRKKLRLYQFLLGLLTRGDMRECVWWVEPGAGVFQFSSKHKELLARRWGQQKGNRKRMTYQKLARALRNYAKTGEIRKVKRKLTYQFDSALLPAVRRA
The target in a further experiment is ETV5 (Homo sapiens, UniProt P41161 1-510). An outline of the steps:
as §1

The target of another experiment is T2, SPIC (Homo sapiens, UniProt Q8N5J4 1-248).
T2 sequence: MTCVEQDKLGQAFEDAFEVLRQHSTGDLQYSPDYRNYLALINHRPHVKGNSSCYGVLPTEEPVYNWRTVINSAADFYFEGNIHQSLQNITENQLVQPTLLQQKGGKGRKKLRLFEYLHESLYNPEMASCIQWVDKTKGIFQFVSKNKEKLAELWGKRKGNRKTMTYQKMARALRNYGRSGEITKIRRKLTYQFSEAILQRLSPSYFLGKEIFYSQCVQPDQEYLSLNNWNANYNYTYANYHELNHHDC
The method, boiled down: as §1

The next experiment concerns the target T3, ELK4 (Homo sapiens, UniProt P28324-2 1-405).
T3 sequence: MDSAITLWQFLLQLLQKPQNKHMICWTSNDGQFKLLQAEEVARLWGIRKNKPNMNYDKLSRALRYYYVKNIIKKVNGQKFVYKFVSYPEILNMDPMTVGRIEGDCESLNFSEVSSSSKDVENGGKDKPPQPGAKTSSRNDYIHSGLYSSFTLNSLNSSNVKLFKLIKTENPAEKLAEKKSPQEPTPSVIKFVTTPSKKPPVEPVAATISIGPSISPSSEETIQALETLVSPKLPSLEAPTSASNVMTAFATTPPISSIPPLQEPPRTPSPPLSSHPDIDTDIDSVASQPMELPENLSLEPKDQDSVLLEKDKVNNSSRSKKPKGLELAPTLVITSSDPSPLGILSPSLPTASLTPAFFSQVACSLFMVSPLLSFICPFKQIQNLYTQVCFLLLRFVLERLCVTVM
An outline of the steps: as §1

A further experiment deals with T4, ERF (Homo sapiens, UniProt P50548 1-548).
T4 sequence: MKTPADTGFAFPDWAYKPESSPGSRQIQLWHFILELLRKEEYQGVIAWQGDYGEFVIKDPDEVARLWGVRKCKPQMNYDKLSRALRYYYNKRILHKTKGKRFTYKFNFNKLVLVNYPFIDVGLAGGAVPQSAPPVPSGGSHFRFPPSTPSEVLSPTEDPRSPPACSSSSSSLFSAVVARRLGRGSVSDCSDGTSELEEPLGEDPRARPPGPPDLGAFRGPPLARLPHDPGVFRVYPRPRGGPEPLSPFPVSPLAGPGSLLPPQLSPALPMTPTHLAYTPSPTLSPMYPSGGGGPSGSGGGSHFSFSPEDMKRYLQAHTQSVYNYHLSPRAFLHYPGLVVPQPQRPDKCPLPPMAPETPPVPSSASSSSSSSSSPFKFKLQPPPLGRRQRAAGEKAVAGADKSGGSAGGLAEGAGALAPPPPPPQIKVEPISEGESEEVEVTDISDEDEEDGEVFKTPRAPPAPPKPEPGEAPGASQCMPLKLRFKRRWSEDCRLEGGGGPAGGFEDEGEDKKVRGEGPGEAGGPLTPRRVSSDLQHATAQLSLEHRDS
An outline of the steps:
as §1

The next experiment deals with T5, ETV3L (Homo sapiens, UniProt Q6ZN32 1-361).
T5 sequence: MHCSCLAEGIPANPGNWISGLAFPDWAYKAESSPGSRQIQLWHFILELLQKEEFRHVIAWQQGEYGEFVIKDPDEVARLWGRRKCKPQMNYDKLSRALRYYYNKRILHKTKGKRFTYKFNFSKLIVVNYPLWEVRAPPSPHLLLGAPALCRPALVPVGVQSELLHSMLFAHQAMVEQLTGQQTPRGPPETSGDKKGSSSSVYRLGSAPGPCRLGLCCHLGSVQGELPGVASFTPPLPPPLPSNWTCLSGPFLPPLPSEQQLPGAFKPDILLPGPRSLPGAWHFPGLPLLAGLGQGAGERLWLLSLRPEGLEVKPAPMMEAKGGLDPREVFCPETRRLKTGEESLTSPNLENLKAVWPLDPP
An outline of the steps:
as §1

A further experiment addresses T6, ETS2 (Homo sapiens, UniProt P15036 1-469).
T6 sequence: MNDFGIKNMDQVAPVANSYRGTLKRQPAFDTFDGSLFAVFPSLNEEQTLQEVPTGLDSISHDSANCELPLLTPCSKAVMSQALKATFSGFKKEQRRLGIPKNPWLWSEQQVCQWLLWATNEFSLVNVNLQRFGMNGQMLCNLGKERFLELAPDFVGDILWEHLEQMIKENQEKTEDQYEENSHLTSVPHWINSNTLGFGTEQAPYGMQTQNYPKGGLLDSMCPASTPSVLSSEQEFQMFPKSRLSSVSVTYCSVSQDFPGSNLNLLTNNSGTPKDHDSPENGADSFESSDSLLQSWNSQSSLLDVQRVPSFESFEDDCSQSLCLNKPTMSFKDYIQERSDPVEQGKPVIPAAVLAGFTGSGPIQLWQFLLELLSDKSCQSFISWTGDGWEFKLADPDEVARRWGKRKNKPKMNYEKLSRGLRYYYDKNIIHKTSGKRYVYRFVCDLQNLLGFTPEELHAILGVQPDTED
An outline of the steps: as §1

In the next experiment the target is T7, SPDEF (Homo sapiens, UniProt O95238 1-335).
T7 sequence: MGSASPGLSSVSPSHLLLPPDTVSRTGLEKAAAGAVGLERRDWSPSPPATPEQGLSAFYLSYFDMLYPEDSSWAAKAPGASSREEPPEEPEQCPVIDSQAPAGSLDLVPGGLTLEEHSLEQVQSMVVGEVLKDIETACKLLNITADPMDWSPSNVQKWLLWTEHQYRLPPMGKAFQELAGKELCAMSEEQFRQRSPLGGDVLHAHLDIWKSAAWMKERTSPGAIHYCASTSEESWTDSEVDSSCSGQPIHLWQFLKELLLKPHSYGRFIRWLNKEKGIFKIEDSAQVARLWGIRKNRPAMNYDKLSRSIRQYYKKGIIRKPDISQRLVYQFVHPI
An outline of the steps: as §1

The next experiment concerns the target T8, ETV3 (Homo sapiens, UniProt P41162-2 1-143).
T8 sequence: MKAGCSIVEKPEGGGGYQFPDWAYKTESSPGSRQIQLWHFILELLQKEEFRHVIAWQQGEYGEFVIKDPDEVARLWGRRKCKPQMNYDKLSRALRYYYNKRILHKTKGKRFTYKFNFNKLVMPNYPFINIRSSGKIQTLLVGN
The method, boiled down: as §1

For a further experiment, the target named is ETV6 (Homo sapiens, UniProt P41212 1-452). The method, boiled down:
as §1

The target in a further experiment is T9, GABPA (Homo sapiens, UniProt Q06546 1-454).
T9 sequence: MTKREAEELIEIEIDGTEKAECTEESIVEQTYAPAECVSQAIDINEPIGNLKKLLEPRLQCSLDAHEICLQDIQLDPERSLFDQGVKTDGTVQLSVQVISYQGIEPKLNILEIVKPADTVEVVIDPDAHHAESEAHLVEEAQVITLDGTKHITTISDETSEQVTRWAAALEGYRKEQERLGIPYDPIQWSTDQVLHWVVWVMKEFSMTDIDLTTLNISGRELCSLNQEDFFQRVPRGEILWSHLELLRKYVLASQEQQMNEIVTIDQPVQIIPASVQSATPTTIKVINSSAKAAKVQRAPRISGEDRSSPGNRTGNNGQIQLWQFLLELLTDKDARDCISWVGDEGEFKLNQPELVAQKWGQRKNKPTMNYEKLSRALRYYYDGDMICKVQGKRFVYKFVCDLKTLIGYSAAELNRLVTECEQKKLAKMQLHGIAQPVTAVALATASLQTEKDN
The method, boiled down: as §1

In a further experiment the target is ELF4 (Homo sapiens, UniProt Q99607 1-663). An outline of the steps: as §1
Chain of ELF4 (Q99607 whole entry): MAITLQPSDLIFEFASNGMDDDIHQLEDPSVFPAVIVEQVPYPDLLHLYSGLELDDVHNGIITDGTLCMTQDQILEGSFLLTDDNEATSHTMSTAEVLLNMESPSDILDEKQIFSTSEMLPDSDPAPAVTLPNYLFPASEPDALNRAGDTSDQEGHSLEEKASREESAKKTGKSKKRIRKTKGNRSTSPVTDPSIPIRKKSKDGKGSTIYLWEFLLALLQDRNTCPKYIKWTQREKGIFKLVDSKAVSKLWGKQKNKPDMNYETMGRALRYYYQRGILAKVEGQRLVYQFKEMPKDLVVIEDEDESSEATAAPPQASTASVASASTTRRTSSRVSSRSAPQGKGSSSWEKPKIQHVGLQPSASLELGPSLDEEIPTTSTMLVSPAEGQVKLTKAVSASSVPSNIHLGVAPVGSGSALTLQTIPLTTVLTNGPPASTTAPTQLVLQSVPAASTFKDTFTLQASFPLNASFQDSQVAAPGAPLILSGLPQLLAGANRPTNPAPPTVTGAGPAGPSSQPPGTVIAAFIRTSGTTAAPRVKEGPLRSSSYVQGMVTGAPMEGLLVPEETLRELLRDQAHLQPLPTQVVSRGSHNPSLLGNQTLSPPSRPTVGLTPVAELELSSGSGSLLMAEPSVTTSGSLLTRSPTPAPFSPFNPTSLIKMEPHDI
The next experiment has as its target T10, ETV7 (Homo sapiens, UniProt Q9Y603 1-341).
T10 sequence: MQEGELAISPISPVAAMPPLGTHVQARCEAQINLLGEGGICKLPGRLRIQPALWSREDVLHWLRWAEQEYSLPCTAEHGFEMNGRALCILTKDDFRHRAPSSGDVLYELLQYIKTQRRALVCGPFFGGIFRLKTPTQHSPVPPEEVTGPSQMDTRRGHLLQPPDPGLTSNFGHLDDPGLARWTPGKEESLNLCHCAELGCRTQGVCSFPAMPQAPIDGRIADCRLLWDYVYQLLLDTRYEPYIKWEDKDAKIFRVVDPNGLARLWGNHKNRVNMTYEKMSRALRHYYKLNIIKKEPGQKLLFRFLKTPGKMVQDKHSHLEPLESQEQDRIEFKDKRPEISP
An outline of the steps: as §1

Chain of ETV5 (P41161 whole entry): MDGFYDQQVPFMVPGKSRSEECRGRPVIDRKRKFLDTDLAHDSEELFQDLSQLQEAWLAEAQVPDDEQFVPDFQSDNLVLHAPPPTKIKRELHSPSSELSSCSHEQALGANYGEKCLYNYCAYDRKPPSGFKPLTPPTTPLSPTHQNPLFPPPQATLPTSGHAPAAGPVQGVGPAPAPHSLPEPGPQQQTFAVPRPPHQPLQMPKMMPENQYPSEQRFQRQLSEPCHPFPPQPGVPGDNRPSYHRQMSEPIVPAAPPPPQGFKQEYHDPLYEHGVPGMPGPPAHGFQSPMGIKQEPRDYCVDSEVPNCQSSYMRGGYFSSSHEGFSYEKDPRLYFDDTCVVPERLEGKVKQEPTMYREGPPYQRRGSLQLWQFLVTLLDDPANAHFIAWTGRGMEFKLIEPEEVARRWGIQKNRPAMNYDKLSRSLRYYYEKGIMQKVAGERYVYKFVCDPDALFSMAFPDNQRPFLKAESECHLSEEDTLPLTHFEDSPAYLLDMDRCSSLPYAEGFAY
Chain of ETV6 (P41212 whole entry): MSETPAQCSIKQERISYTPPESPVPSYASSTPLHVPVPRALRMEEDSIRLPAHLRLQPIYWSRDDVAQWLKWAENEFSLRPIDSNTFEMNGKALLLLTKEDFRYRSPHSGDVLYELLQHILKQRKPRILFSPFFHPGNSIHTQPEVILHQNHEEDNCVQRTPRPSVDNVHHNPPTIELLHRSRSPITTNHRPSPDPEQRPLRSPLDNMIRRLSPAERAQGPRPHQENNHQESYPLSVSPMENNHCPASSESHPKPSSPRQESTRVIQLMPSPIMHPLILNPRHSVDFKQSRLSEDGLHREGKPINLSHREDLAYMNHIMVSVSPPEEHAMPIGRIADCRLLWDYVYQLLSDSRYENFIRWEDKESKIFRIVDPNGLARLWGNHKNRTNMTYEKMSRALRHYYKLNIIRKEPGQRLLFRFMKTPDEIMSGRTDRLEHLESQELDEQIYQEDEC
Chain of ELF1 (P32519 whole entry): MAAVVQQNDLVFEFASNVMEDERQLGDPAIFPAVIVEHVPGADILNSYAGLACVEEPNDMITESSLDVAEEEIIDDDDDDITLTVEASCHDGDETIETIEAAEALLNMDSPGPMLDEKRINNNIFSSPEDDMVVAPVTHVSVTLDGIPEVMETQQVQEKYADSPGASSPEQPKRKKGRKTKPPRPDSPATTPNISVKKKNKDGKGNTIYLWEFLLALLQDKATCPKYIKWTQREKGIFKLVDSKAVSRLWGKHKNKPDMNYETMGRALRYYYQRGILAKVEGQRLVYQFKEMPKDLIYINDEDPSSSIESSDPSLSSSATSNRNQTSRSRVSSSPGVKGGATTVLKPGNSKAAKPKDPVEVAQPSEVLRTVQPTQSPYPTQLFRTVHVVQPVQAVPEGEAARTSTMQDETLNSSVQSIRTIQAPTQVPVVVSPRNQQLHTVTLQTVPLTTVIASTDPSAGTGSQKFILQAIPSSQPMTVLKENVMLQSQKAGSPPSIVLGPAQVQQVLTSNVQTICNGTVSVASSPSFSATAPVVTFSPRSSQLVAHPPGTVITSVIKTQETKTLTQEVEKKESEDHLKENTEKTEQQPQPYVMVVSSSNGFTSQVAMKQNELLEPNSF

Consider GTGCCT, for which the binding signal was 1.05 fold enrichment (6-mer frequency, TF over GST control) with ELK1; 1.02 fold enrichment (6-mer frequency, TF over GST control) with ELF1; 1.05 fold enrichment (6-mer frequency, TF over GST control) with SPIB; 1.07 fold enrichment (6-mer frequency, TF over GST control) with ETV5; 1.2 fold enrichment (6-mer frequency, TF over GST control) with SPIC; 1.16 fold enrichment (6-mer frequency, TF over GST control) in the experiment with ELK4. The binding signal in the experiment with ERF was 1.07 fold enrichment (6-mer frequency, TF over GST control); in the experiment with ETV3L, 1.17 fold enrichment (6-mer frequency, TF over GST control); with ETS2 it was 1.06 fold enrichment (6-mer frequency, TF over GST control); with SPDEF, 1.02 fold enrichment (6-mer frequency, TF over GST control); with ETV3, 1.07 fold enrichment (6-mer frequency, TF over GST control); with ETV6, 1.02 fold enrichment (6-mer frequency, TF over GST control).
Take TAGGCC: the binding signal with GABPA was 1.02 fold enrichment (6-mer frequency, TF over GST control); in the experiment with ETV5 it was 1.05 fold enrichment (6-mer frequency, TF over GST control); with ELF4, 1.01 fold enrichment (6-mer frequency, TF over GST control); with ETV7 it was 1.03 fold enrichment (6-mer frequency, TF over GST control).
